Test results from PubChem BioAssay.
Active and inactive are the calls of the source. Unless noted, the rule behind the calls is not given here.

How the values were obtained:
[1] = test system: Wnt5a (protein binding on small-molecule microarray); test: small molecules binding Wnt5a protein – biophysical, small-molecule microarray, 635/667 nm fluorescence, primary screen (AID 1142); settings: 635 nm fluorescence, higher = more signal;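 note: fluorescence read at 667 nm with signal to noise per printed feature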
[2] = ATP-based viability of Huh7 replicon cells – cell-based, CellTiter-Glo luminescence, basal, 48 h, cytotoxicity control for HCV replication inhibitor project, primary screen (AID 1143); settings: higher = more signal, called active from +8 up or from −8 down;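 note: Huh7 hepatoma cells carrying a hepatitis C replication reporter with no stimulus; test concentration not given here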
[3] = Pseudomonas biofilm growth suppression – PAO1 strain, BacTiter-Glo luminescence, LB-PBS, primary screen (AID 1144); settings: P. aeruginosa PAO1 biofilm, 12 h, higher = more signal
[4] = basal CRE-LacZ reporter activity in PC12 – cell-based, unstimulated, primary screen (AID 1145); settings: no forskolin, luminescence, 4.5 h, higher = more signal, called active from +8 up or from −8 down
[5] = forskolin-driven CRE-LacZ activity in PC12 – cell-based, CRE-LacZ reporter, forskolin-stimulated, primary screen (AID 1146); settings: luminescence, 4.5 h, higher = more signal, called active from +8 up or from −8 down;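 note: PC12 cells with 6xCRE LacZ reporter stimulated by forskolin 10 µM; beta-galactosidase reporter signal reflecting CREB driven transcription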
[6] = target: Streptavidin (Streptomyces avidinii) (UniProt P22629); test: compounds binding control protein streptavidin – biophysical, small-molecule microarray, 635/667 nm fluorescence, artefact control for SMM compound annotation, primary screen (AID 1147); settings: higher = more signal;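 note: signal reflects streptavidin binding to arrayed compounds as a control protein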
Streptavidin (Streptomyces avidinii), sequence (P22629 whole entry, looked up): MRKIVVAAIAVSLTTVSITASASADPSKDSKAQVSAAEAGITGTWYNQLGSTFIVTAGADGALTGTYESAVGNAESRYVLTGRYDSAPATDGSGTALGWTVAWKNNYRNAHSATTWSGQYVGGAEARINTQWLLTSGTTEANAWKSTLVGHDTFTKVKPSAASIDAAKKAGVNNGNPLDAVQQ

[7] = probe aInhba binding on compound microarray – biochemical, small-molecule microarray, 635/667 nm fluorescence, primary screen (AID 1148); settings: higher = more signal;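 note: score merges 667nm spot fluorescence with signal-to-noise for antibody binding to printed compounds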
[8] = target: Torsin-1A (Homo sapiens) (UniProt O14656); test: TOR1A wild-type binding on microarray – cell lysate, small-molecule microarray, lysate, 635/667 nm, primary screen (AID 1149); settings: COS7 hTOR1A-WT lysate, 635 nm fluorescence, higher = more signal
Torsin-1A (Homo sapiens), sequence (O14656 whole entry, looked up): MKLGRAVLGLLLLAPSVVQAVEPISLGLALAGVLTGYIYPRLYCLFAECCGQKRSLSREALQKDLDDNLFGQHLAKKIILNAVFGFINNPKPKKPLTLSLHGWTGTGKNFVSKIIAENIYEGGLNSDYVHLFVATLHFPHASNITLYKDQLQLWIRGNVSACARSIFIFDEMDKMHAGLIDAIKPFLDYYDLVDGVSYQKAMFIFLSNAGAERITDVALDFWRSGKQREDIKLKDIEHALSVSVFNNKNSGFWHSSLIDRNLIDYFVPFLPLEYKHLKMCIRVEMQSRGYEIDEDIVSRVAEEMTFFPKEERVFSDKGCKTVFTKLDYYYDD

[9] = target: Torsin-1A (Homo sapiens) (UniProt O14656); test: torsin A mutant lysate binding on microarrays – cell lysate, small-molecule microarray, COS7 lysate, 635/667 nm fluorescence, primary screen (AID 1150); settings: COS7 hTOR1A mutant lysate, 635 nm fluorescence, higher = more signal;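 note: score pools 667 nm emission and signal to noise measuring lysate protein binding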
[10] = test system: Sonic hedgehog protein (Shh); test: Sonic hedgehog microarray binding compounds – biochemical, small-molecule microarray, 635/667 nm fluorescence, primary screen (AID 1151); settings: 635 nm fluorescence, higher = more signal;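 note: Shh protein binding to compounds spotted on small-molecule microarray slides; score combines spot fluorescence intensity with signal-to-noise across triplicate slides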
[11] = optical density shifts of acrAB sulA E. coli – strain DRC41, OD650, 48 h, E. coli filamentation inducer project, primary screen (AID 1152); settings: higher = more signal, called active from +8 up or from −8 down;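 note: E. coli MC1000 strain DRC41 lacking acrAB efflux pump and sulA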
[12] = probe aLefty1 binding on compound microarray – biochemical, small-molecule microarray, 635/667 nm fluorescence, primary screen (AID 1153); settings: higher = more signal;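 note: score merges spot fluorescence with signal-to-noise ratio from the scanned slide images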
[13] = plasmodial surface anion channel blockers, osmotic lysis – cell-based, P. falciparum Indochina, OD700, 1 h, primary screen (AID 1154); settings: P. falciparum Indochina infected RBC osmotic lysis, higher = more signal, called active from +8 up or from −8 down
[14] = plasmodial surface anion channel blockers, osmotic lysis – cell-based, P. falciparum Indochina, OD700, 2 h, primary screen (AID 1155);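 note: lysis reports solute entry through the parasite surface anion channel PSAC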; settings: P. falciparum Indochina infected erythrocytes, higher = more signal, called active from +8 up or from −8 down
[15] = changes in parasitized red cell lysis, either direction – P. falciparum Indochina, OD700, 3 h, PSAC antagonist project, primary screen (AID 1156); settings: P. falciparum-infected erythrocytes, osmotic lysis, higher = more signal, called active from +8 up or from −8 down
[16] = plasmodial surface anion channel blockers, osmotic lysis – cell-based, P. falciparum Indochina, OD700, 18 h, primary screen (AID 1157); settings: P. falciparum Indochina infected erythrocytes, osmotic lysis OD700, 18 h; higher = more signal, called active from +8 up or from −8 down
[17] = S6 kinase pathway phospho-S6 level changes – cell-based, A549, cytoblot, luminescence, serum-stimulated, primary screen (AID 1158); settings: 5 h, higher = more signal;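 note: serum-stimulated A549 lung adenocarcinoma cells; signal is phosphorylated S6 detected by cytoblot immunostaining with HRP secondary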
[18] = target: NADPH oxidase 2 (Homo sapiens) (UniProt P04839); test: compounds shifting NOX2 Amplex Red fluorescence – cell-based, HEK293-NOX2, PMA-stimulated, NOX inhibitor project, primary screen (AID 1159); settings: 45 min, higher = more signal, called active from +8 up or from −8 down; note: test concentration not given here
NADPH oxidase 2 (Homo sapiens), sequence (P04839 whole entry, looked up): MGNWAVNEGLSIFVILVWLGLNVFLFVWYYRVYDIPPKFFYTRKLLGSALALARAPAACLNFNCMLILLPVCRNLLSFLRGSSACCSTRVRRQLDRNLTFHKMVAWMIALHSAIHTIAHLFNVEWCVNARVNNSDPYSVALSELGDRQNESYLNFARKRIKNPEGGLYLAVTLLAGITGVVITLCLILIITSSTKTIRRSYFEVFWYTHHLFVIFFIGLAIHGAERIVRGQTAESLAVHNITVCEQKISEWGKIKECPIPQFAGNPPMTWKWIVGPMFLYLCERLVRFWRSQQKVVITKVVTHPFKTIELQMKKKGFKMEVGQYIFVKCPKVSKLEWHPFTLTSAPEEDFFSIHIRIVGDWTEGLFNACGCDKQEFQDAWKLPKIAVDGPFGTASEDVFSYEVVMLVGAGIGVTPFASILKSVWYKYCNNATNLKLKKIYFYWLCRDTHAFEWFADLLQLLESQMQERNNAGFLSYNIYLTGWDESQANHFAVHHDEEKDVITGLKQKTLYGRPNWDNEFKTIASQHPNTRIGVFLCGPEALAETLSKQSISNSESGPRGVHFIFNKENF

[19] = target: NADPH oxidase 4 (Homo sapiens) (UniProt Q9NPH5); test: compounds shifting NOX4 Amplex Red fluorescence – cell-based, HEK293-NOX4, tetracycline-induced, NOX inhibitor project, primary screen (AID 1160); settings: HEK293-NOX4, Amplex Red H2O2 fluorescence, 45 min; higher = more signal, called active from +8 up or from −8 down
NADPH oxidase 4 (Homo sapiens), sequence (Q9NPH5 whole entry, looked up): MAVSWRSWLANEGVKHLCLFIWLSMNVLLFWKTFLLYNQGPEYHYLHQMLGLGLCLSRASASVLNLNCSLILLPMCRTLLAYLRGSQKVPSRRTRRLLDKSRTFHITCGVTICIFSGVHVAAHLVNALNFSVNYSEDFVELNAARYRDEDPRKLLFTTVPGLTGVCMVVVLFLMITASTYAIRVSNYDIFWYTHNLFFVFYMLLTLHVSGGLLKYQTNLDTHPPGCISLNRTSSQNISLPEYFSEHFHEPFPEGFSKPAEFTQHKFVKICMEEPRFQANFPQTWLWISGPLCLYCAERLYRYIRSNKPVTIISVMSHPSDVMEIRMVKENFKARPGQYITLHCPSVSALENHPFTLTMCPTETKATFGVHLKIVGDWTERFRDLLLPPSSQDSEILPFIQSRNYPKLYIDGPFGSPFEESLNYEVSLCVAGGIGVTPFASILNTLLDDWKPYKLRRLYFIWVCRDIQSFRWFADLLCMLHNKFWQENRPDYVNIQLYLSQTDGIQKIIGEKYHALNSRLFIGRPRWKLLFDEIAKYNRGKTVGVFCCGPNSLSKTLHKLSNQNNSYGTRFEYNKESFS

[20] = target: NADPH oxidase 5 (Homo sapiens) (UniProt Q96PH1); test: compounds shifting NOX5 Amplex Red fluorescence – cell-based, HEK293-NOX5, NOX inhibitor project, primary screen (AID 1161); settings: HEK293-NOX5, ionomycin, 45 min, higher = more signal
NADPH oxidase 5 (Homo sapiens), sequence (Q96PH1 whole entry, looked up): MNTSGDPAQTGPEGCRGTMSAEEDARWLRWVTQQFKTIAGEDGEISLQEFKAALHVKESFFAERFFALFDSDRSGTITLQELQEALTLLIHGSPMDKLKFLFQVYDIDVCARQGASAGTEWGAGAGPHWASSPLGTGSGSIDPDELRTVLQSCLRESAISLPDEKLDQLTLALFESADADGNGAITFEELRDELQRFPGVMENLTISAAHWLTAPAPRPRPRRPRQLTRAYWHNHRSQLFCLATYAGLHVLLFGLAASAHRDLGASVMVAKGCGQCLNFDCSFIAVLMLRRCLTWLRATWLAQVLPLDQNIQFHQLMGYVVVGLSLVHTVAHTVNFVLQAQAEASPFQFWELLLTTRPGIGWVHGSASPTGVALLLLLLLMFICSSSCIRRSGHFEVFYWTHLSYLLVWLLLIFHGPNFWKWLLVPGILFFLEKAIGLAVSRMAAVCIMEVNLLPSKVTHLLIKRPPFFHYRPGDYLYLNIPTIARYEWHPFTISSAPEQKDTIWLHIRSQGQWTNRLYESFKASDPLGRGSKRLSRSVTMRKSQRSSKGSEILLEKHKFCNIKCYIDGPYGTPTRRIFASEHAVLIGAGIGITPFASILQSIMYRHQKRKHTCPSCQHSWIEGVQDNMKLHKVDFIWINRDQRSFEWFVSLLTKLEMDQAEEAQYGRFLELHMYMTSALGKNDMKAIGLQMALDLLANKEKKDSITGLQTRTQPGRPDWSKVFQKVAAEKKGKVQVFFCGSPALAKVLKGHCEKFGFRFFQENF

Structure (SMILES) | composite z-score [1] | z-score [2] | z-score [3] | z-score [4] | z-score [5] | composite z-score [6] | composite z-score [7] | composite z-score [8] | composite z-score [9] | composite z-score [10] | z-score [11] | composite z-score [12] | z-score [13] | z-score [14] | z-score [15] | z-score [16] | z-score [17] | z-score [18] | z-score [19] | z-score [20]
CN(C)CCCCNC(=O)[C@H]1C[C@H]2C(=O)N[C@@H](CCCCN(C)C)C(=O)N2[C@H]1c1cccc(OCCO)c1 | 0.83 | 0.441 (inactive) | 0.251 (inactive) | -1.07 (inactive) | -0.535 (inactive) | 0.329 | -0.305 | 0.68 | 0.86 | 2.08 | 0.357 (inactive) | -0.546 | 0.72 (inactive) | -0.0174 (inactive) | -0.71 (inactive) | -0.0919 (inactive) | -0.518 | 0.731 (inactive) | 0.756 (inactive) | -0.151
Cc1ccc(S[C@]2(C(=O)NCC(F)(F)F)CC(=O)N(Cc3ccccc3)[C@@H]2c2ccc(CO)cc2)cc1 | -0.264 | -4.85 (inactive) | -0.485 (inactive) | 0.829 (inactive) | 0.906 (inactive) | -1.23 | 0.0171 | -0.2 | -0.238 | -0.243 | -0.009 (inactive) | 0.0413 | 1.6 (inactive) | -0.821 (inactive) | 1.56 (inactive) | -1.73 (inactive) | 1.98 | -0.599 (inactive) | 0.488 (inactive) | -1.68
NCCCCCCNC(=O)[C@@H]1C[C@@H]2C(=O)N3CCC[C@H]3C(=O)N2[C@@H]1c1ccc(O)cc1 | 0.236 | -0.118 (inactive) | -0.515 (inactive) | 0.826 (inactive) | -0.615 (inactive) | 1.01 | -0.323 | 0.592 | 0.513 | 2 | -1.12 (inactive) | -0.508 | 1.67 (inactive) | 0.026 (inactive) | -0.653 (inactive) | 0.105 (inactive) | -0.164 | 0.162 (inactive) | 0.116 (inactive) | -0.515
C=CCN1C(=O)[C@]2(CC=C)N=C(c3ccc(OCCCO)cc3)O[C@@H]2c2ccccc21 | 0.731 | -4.15 (inactive) | 0.312 (inactive) | 0.796 (inactive) | -0.953 (inactive) | 0.842 | 0.296 | 0.265 | 0.538 | 1.65 | 0.987 (inactive) | 0.544 | 33.2 (active) | 34.2 (active) | 2.64 (inactive) | 10.6 (active) | -0.112 | -1.13 (inactive) | 1.08 (inactive) | 1.09
C=CCC(OC(C)=O)[C@@H]1[C@@H](N(Cc2cc3ccccc3o2)C(=O)Cc2ccc(F)cc2)c2cc(OCCCO)ccc2N1C(=O)c1ccc2ccccc2n1 (stereo not given in full) | 0.705 | 0.252 (inactive) | -0.398 (inactive) | 3.16 (inactive) | 0.0063 (inactive) | 0.0443 | -0.142 | -0.398 | -0.226 | 0.0974 | -0.548 (inactive) | -0.0984 | 1.05 (inactive) | 0.213 (inactive) | -0.627 (inactive) | -0.0096 (inactive) | -0.53 | 0.259 (inactive) | 0.642 (inactive) | 1.28
COC(=O)[C@@]1(Cc2ccccc2)[C@H]2c3cc(C(=O)N4CCCC4)[nH]c3C[C@H]2CN1C(=O)c1ccccc1 | -0.0884 | -0.117 (inactive) | -0.39 (inactive) | 0.779 (inactive) | 0.283 (inactive) | 0.255 | 0.192 | 0.223 | 0.246 | -0.786 | -0.875 (inactive) | 0.269 | 4.64 (inactive) | 0.805 (inactive) | 0.102 (inactive) | 0.717 (inactive) | 0.177 | 0.0123 (inactive) | -0.696 (inactive) | -0.713
O=C1NC(=O)C2C1C=CC(C(O)c1c(F)cccc1Cl)N2Nc1ccccn1 (stereo not given) | 0.233 | 0.63 (inactive) | 0.475 (inactive) | 0.0535 (inactive) | 0.204 (inactive) | -0.201 | -0.0195 | 0.355 | 0.222 | -0.0146 | -0.805 (inactive) | 0.245 | -0.0298 (inactive) | 0.653 (inactive) | -0.254 (inactive) | 0.828 (inactive) | -1.1 | -1.84 (inactive) | -3 (inactive) | -2.23
CCN(CC)c1ccc(N2CC=CC34O[C@@H]5/C=C\CCC(C)OC(=O)C5[C@H]3C(=O)N(CCO)[C@@H]4C2=O)cc1 (stereo not given in full) | -0.442 | -1.33 (inactive) | 0.655 (inactive) | 0.195 (inactive) | -0.295 (inactive) | -0.21 | -0.0774 | -1.12 | -1.25 | 0.414 | -0.244 (inactive) | 0.33 | 3.17 (inactive) | 0.615 (inactive) | 0.411 (inactive) | 0.162 (inactive) | -0.369 | -0.361 (inactive) | 0.785 (inactive) | 1.36
